High-throughput results as filed in PubChem BioAssay.
Dicer processing – blocks human Dicer maturation of pre-miR-21 | Q9UPY3 | cat-ELCCA pre-miR-21 Dicer processing, chemiluminescence; active compounds read high | z-score at 25 µM | hit rate 6% among 47,000; in the data active = z-score above about 3, passing the limit was not always enough;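 also: plate controls were vehicle for no effect and no enzyme for full effect; higher signal means more uncleaved substrate so more Dicer inhibition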
Target sequence (Q9UPY3 whole entry, looked up): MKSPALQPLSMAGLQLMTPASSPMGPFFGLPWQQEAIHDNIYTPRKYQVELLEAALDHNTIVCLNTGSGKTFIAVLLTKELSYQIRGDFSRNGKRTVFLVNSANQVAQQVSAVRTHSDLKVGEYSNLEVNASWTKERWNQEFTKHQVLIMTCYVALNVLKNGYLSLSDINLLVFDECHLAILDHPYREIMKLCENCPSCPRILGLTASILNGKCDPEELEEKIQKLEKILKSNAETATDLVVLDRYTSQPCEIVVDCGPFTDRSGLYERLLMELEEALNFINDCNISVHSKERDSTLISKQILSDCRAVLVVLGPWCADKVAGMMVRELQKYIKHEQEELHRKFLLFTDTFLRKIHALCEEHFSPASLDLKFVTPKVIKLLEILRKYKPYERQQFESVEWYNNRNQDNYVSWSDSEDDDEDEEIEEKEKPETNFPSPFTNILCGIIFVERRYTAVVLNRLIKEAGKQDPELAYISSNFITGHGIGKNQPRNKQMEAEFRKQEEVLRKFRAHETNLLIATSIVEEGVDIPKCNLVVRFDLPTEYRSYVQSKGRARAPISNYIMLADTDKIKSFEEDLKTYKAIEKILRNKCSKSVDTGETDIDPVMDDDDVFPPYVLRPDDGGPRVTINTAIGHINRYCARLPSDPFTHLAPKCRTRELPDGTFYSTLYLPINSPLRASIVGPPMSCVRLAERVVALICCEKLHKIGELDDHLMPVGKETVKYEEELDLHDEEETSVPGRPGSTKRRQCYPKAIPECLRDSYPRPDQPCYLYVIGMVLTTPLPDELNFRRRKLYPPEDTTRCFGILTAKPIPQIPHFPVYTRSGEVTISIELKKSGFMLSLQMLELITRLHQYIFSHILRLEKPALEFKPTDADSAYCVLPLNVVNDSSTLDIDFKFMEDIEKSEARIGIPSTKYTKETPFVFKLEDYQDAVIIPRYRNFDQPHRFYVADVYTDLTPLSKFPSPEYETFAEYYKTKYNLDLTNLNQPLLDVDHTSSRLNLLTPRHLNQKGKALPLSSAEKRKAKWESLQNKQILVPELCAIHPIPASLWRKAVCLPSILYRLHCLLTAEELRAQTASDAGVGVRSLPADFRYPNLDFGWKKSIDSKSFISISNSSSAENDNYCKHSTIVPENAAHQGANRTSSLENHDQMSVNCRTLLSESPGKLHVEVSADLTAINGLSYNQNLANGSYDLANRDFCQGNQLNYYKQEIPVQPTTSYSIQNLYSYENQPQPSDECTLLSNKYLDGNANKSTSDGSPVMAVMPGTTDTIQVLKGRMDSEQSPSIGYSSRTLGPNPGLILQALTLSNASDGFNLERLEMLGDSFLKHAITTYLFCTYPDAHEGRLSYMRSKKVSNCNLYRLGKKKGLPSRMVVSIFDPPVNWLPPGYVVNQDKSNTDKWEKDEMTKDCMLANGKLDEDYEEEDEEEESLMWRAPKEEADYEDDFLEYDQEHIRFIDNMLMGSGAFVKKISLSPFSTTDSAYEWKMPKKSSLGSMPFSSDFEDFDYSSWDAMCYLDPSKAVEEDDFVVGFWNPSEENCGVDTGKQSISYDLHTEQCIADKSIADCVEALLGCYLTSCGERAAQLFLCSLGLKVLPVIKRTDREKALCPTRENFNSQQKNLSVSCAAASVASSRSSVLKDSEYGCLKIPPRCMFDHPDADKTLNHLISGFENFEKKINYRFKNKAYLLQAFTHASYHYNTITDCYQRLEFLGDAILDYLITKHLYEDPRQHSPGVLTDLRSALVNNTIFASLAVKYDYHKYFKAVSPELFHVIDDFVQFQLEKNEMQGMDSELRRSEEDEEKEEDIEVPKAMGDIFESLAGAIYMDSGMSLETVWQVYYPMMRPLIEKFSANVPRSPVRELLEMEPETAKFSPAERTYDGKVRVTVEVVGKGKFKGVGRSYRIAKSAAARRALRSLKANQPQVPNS
Numbers without * were called inactive. This excerpt belongs to a sample that is enriched for hits.

CC1Oc2ccc(C(=O)c3cc4ccccc4o3)cc2N(C)C1=O (centres undefined) was read as Dicer processing -0.34.
For COCc1cc(=O)oc2cc(OC(C)=O)c(Cl)cc12 the results were Dicer processing 0.17.
`O=c1nc(/C=C/c2ccc(-c3cccc(F)c3)o2)cc(C(F)(F)F)[nH]1` gave Dicer processing 3.13*.
Screening COc1ccc(N(Cc2ccccn2)C(=O)c2ccc(F)cc2)cc1 returned Dicer processing -0.43.
Clc1ccc(CSc2ncc(-c3ccc(Cl)cc3)[nH]2)cc1 was read as Dicer processing 0.75.
`COc1ccc(SCCC(=O)NNS(=O)(=O)c2ccc(-c3ccccn3)s2)cc1` gave Dicer processing -1.68.
For CCNC(=S)Nc1ccc(Cl)cc1Cl the results were Dicer processing -0.94.
Screening O=C(Nc1c(C(=O)c2ccccc2)oc2ccccc12)c1cccs1 returned Dicer processing -0.81.
COc1ccc(/C(C)=N/N=C/c2cc(OC)c(OC)c(OC)c2)cc1 was read as Dicer processing -2.34.
CCOc1cc(-c2cc(O)c3c(C)oc(C)c3c(=O)c2)ccc1O was read as Dicer processing 0.83.
`CCOC(=O)c1c(NC(=O)Nc2cc(OC)ccc2Cl)sc2c1CCN(C)C2` gave Dicer processing 3.43*.
Screening CC(C)OC(=O)C1C(=O)CC(C)(O)C(C(=O)OC(C)C)C1c1ccc(Cl)cc1 (centres undefined) returned Dicer processing 0.01.
For O=C(Nc1ccncc1[N+](=O)[O-])c1cccs1 the results were Dicer processing 3.54*.
For Cc1ccc2oc(=O)n(CCCOc3ccc(Br)cc3)c2c1 the results were Dicer processing 3.16*.
`Cc1nn(C(=O)c2ccc(Cl)cc2)c(C)c1Sc1ncccn1` gave Dicer processing 0.15.
For Nc1ccc(-c2nc3cc(N)ccc3o2)cc1 the results were Dicer processing -0.37.
Screening CSc1nc(-c2cccnc2)nc(N)c1C#N returned Dicer processing 0.23.
`C#CCSc1nnc(-c2ccc(C(F)(F)F)nc2C)o1` gave Dicer processing 1.21.
CCCc1cc(=O)[nH]c(SCc2ccc(Cl)cc2Cl)n1 was read as Dicer processing -3.82.
`Nc1cccc(-c2nc3ccccc3o2)c1` gave Dicer processing 0.17.
`O=C(O)CCCC(=O)Nc1nc2nccc(-c3ccccc3)n2n1` gave Dicer processing -0.66.
`Cc1cc(C)nc(N2CCN(C(=O)CSc3nc4ccccc4nc3N3CCCCC3)CC2)n1` gave Dicer processing 2.56.
For CCCOC(=O)C1=C(C)NC2=C(C(=O)CC(C)(C)C2)C1c1cc(Cl)c(O)c(OC)c1 (centres undefined) the results were Dicer processing -0.03.
Screening Cn1c(-c2ccc(Cl)cc2)cnc1NCc1cccc(F)c1 returned Dicer processing 2.4.
For O=c1oc2ccccc2n1-c1nc2ccccc2o1 the results were Dicer processing 5.63*.
`O=C(CSc1nn2cnnc2s1)N1CCc2ccccc21` gave Dicer processing 3.15*.
Screening Cc1c(C#N)c(N)n(CCCn2cccn2)c1C returned Dicer processing 0.26.
CN(C)C(=O)c1ccc(-c2cc(C(F)(F)F)nn2C)s1 was read as Dicer processing -0.27.
Screening CCOc1ccc(C(=O)CC2(O)C(=O)N(CCc3ccccc3)c3ccc(Br)cc32)cc1 (centres undefined) returned Dicer processing 1.76.
Cn1nc(C(F)(F)C(F)F)cc1-c1ccccc1O was read as Dicer processing 5.32*.
For O=C(O)CNC(=O)CCCCC(=O)NCC(=O)O the results were Dicer processing 0.82.
Screening O=C(Nc1nc2n(n1)C(c1ccc(F)cc1)C=C(c1ccccc1)N2)c1cccs1 (centres undefined) returned Dicer processing 1.92.
For O=c1sc2ccccc2c(NCCCN2CCOCC2)c1[N+](=O)[O-] the results were Dicer processing -0.32.
For CN1CCN(CC(=O)N2c3ccccc3C=Cc3ccccc32)CC1 the results were Dicer processing 7.01*.
For COc1ccc(C2CC(=O)C3=C(C2)NC(C)=C(C(=O)OC(C)C)C3c2ccc(F)cc2)cc1 (centres undefined) the results were Dicer processing -0.25.
For Fc1ccc(-c2cn3cc(Cc4ccccc4Cl)sc3n2)cc1 the results were Dicer processing 0.06.
For COc1ccc(OC(=O)c2cc3ccccc3o2)cc1 the results were Dicer processing 4.74*.
CCOc1ccc(Cl)cc1CNCCSc1nnnn1C was read as Dicer processing -0.26.
`OCCNCC(O)Cn1c2ccccc2c2ccccc21` (centres undefined) gave Dicer processing 4.51*.
Screening CC(C)C1Oc2ccccc2C2CC(c3ccccc3O)=NN21 (centres undefined) returned Dicer processing 5.61*.
Cc1ccc(C2CC(C(F)(F)F)n3nc(C(=O)N(C)Cc4c(C)nn(C)c4C)cc3N2)cc1 (centres undefined) was read as Dicer processing 0.02.
Screening O=C(c1ccc(F)cc1)C1CCNCC1 returned Dicer processing -0.28.
For CC(C)Nc1nc(-c2c(F)cccc2Cl)cs1 the results were Dicer processing -1.09.
For COc1nc(NS(=O)(=O)c2ccc(C)cc2)nc(C)c1Cl the results were Dicer processing -0.17.
O=C(O)c1cc2cc([N+](=O)[O-])ccc2oc1=O was read as Dicer processing 0.39.
COc1ccc(OC2C(=O)N(Cc3ccc(F)cc3)C2c2ccc3c(c2)OCO3)cc1 (centres undefined) was read as Dicer processing 3.63*.
Cn1cnc2c1c(=O)n(CC(O)CN1CCN(CCO)CC1)c(=O)n2C (centres undefined) was read as Dicer processing 1.29.
`S=c1[nH]nc(-c2ccncc2)n1Cc1ccccc1` gave Dicer processing 1.25.
For c1ccc2[nH]c(CN3CCCCC3)nc2c1 the results were Dicer processing -0.54.
Screening Cc1cc(C)cc(Oc2c(C(F)(F)F)oc3c(CN4CCOCC4)c(O)ccc3c2=O)c1 returned Dicer processing 1.37.
Screening O=C1/C(=C/c2ccc(F)cc2)CN(Cc2ccccc2)C/C1=C\c1ccc(F)cc1 returned Dicer processing 4.18*.
`COc1cc(C2/C(=C(\O)c3ccccc3)C(=O)C(=O)N2c2cccc(Cl)c2)ccc1O` (centres undefined) gave Dicer processing 2.27.
`Cc1nn2c3c(cnc2c1-c1ccc(Cl)cc1)C(=O)CC(c1ccccc1)C3` (centres undefined) gave Dicer processing -0.17.
Screening CCCNC(=O)Cn1nc(C(F)(F)F)c(Br)c1C returned Dicer processing -0.64.
Screening Cc1[nH]nc2c1C(c1ccc(-c3ccccc3)cc1)C(C#N)=C(N)O2 (centres undefined) returned Dicer processing -5.1.
COc1ccccc1C1N(c2ccccc2)OC(=O)N1c1ccccc1 (centres undefined) was read as Dicer processing 0.2.
For O=C(CSc1nc2ccccc2nc1N1CCOCC1)NCc1cccs1 the results were Dicer processing 3.02*.
Screening COc1ccc(-c2nnc(SCc3ccc(Cl)cc3)o2)cc1 returned Dicer processing 0.75.
For CC(C)Sc1c(Cl)cccc1NC(=O)Nc1cccc(C(F)(F)F)c1 the results were Dicer processing -0.85.
Screening Cc1ccc2ccc(C(Nc3cccc(Cl)c3)c3ccccn3)c(O)c2n1 (centres undefined) returned Dicer processing -2.08.
For N#C/C(=C\c1ccc(O)cc1)C(N)=S the results were Dicer processing -0.52.
CC(=O)Oc1ccc(C2C(C(=O)OCC(C)C)=C(C)NC3=C2C(=O)CC(c2ccccc2)C3)cc1 (centres undefined) was read as Dicer processing 7.03*.
COc1ccc(CN2CCCN(Cc3ccc(OC)cc3)C2c2cccc3c2OCO3)cc1 was read as Dicer processing -0.41.
